± gives the standard deviation of the averaged measurements. In all, about 33,000 sequences were measured (“E-score (rank enrichment, -0.5 to 0.5)”: median about -0.0043, highest 2% from about 0.24 on). What follows is part of a selection rich in the highest values, with near analogues and random picks from the rest.
Test system: 2Sp-muMax20 (muMax20 with two 2,6-bis(methyl)pyridine Cys staples)
Assay: PBM 8-mer E-score (E-score (rank enrichment, -0.5 to 0.5)); higher = stronger preferential binding
Method: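 Protein binding microarray (universal PBM chip covering all 10-mers in fixed probe flanks) with chemically synthesized human Max(13-93) bHLH-LZ analogs (not full-length Max) bearing noncanonical residues (hArg, Tha, Aib, Nle at 65) and aromatic Cys staples. Read-out per 8-mer (and its reverse complement): E-score (rank-based enrichment, -0.5 to 0.5) and Z-score of median probe intensity.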

Sequence	PBM 8-mer E-score
CTGTTAAC	0.0735 ± 0.0019
CGAACATC	0.00373 ± 0.037
CAATTGGG	0.136 ± 0.037
AGGCACTC	-0.155 ± 0.0063
GTAATTTA	0.0251 ± 0.0029
ACCCCTAT	0.267 ± 0.044
CCGCACCG	-0.232 ± 0.037
ACAATACA	0.0638 ± 0.061
CATGCATA	0.207 ± 0.0092
ATTCCAGA	0.0163 ± 0.071
AATACATA	0.139 ± 0.0041
ATTTTGTG	0.0633 ± 0.081
AATGCGTC	-0.0127 ± 0.03
ATCAATTG	0.255 ± 0.068
CTGTAGAA	0.0793 ± 0.045
AGTGTCGG	-0.166 ± 0.11
ACACTATA	0.0551 ± 0.059
AGCTAGAC	-0.14 ± 0.029
ACCTCCCA	-0.071 ± 0.0025
ATAATTAG	0.289 ± 0.006
GCGCCTCC	0.111 ± 0.079
CTACGTGA	-0.0272 ± 0.054

Sequence	PBM 8-mer E-score
GCCCACCC	0.417 ± 0.02
TAACGAAA	0.0771 ± 0.12
GAACATAA	0.0635 ± 0.079
AAAAGTGG	0.159 ± 0.0062
AGTCACGG	-0.147 ± 0.052
GCCAAACC	-0.0278 ± 0.14
GCAGCGAA	-0.157 ± 0.066
CATGCGCA	0.109 ± 0.18
ACGTGTGC	0.238 ± 0.029
ATACTTTA	0.255 ± 0.07
CGAGGGGA	0.021 ± 0.025
CATTTCAC	0.0886 ± 0.049
ATAAAACA	0.244 ± 0.067
GCAGATCC	-0.0702 ± 0.063
CCATCGAC	-0.131 ± 0.028
CCCACGCG	0.231 ± 0.014
CGGTGTGC	-0.209 ± 0.041
CATGTAAA	0.12 ± 0.055
ATACAAAA	0.359 ± 0.0063
GACCCACC	0.106 ± 0.043
AGTAGGGC	0.0658 ± 0.099
CATAGCAC	0.301 ± 0.019

Sequence	PBM 8-mer E-score
CGAATGCG	0.0188 ± 0.013
CCCTTCAC	0.0356 ± 0.018
AAAATTAG	0.129 ± 0.0083
CTAAGCTA	-0.0343 ± 0.0085
ATAATATC	0.24 ± 0.082
CCGGCGGC	-0.269 ± 0.029
TGCATGCA	0.282 ± 0.038
CCCCACGC	0.095 ± 0.036
ACGTTATC	0.034 ± 0.046
TCATTTCA	0.171 ± 0.068
CCCACTTC	0.00615 ± 0.027
AAGCCATT	-0.0452 ± 0.016
GAGTAAGC	-0.0367 ± 0.065
GTACCCGA	-0.187 ± 0.12
GTTATAGA	0.175 ± 0.05
GAACAAAC	0.046 ± 0.051
CGACACTC	-0.159 ± 0.094
GTTTAATA	0.203 ± 0.062
AGTAGGAG	-0.0281 ± 0.053
ATTAACTA	0.16 ± 0.003
CGAGGACC	-0.245 ± 0.046
TGGATACA	0.213 ± 0.13

Sequence	PBM 8-mer E-score
ACGATCGC	0.0237 ± 0.025
CGCGTCTC	0.157 ± 0.072
CGAGTAAG	0.0344 ± 0.035
CTATACTA	0.113 ± 0.12
ACATAATA	0.262 ± 0.075
CGCGACTC	0.0134 ± 0.05
ATTTGGGG	0.253 ± 0.052
ATACGCAA	0.308 ± 0.062
CATGATTC	0.0562 ± 0.0054
CCCGTGAC	-0.0332 ± 0.029
CATTATAG	0.0091 ± 0.076
CCTCCCCC	-0.0661 ± 0.021
GCGCTCCC	-0.0536 ± 0.052
CACGCGTG	0.376 ± 0.015
CGCGCGTC	0.28 ± 0.0065
AACATGCG	0.253 ± 0.035
GAATTATA	0.19 ± 0.11
CAGTAGCG	-0.205 ± 0.045
AAACTGGC	-0.0533 ± 0.0029
AACTCAAA	0.172 ± 0.036
